# Records with an inconclusive call do not appear. Where a call stands in place of a potency, no number is given. The source made the active and inactive calls. Calls follow the shape of the dose curve; as a rule, active = well fitted cell-killing curve with a large enough effect; inconclusive = small, poorly fitted or top-dose-only effect, or effect the other way; inactive = no such curve, though single readings can be large or run the other way.
# Tested on: SW626
# Experiment: Confirmatory qHTS for gynecologic anti-cancer compounds from libraries of approved drugs and bioactive compounds; also: nearly all actives have a fitted effect of over 55% in size
# Settings: gynecologic cancer cell panel viability, ATPlite luminescence, 48 h; series mostly up to 57.6 µM
# Excerpt: National Center for Advancing Translational Sciences [NCATS] Assay Overview: Chemotherapeutic drug responses vary from cancer to cancer and from patient to patient. These variations could be caused by a number of factors including patient genomic background, tumor mutations, tumor heterogeneity, and aspects of drug treatment. Chemotherapeutic drug resistance is also a common issue and can lead to ineffective treatment and patient death. Here we have profiled the cell killing effects of thousands of compounds to characterize the responses in three gynecological cancers, identify cancer-selective compounds, and understand the diversity of responses to these compounds from pan-cancer suppressors to single cell line selective compounds. In this assay, we screened a 7,914 compound drug library that included approved drug and bioactive compounds in six ovarian, three cervical, and two placental cancer cell lines using the ATPlite assay for cell viability. ATPlite is a luminescence based assay reliant on the conversion of a luciferase substrate to light in the presence of ATP. As a cytotoxic compound will suppress growth and decrease the number of cells, the concentration of ATP will decrease, and less light signal will be detected in the well. Hits were selected from the primary screen for follow-up confirmation. For the confirmation screens, the ovarian cancer cell lines included CAOV-3, SK-OV-3, SW 626, ES-2, PA-1, and TOV-21G. The cervical cancer cell lines included HeLa, Ca Ski, and C-33 A. The placental cancer cell lines included JEG-3 and JAR. HEK 293T cells were used as the control cell line to determine the selectivity index. The ATPlite assay was used to determine the IC50 values.
# Assay Protocol Summary: 1,000 cells in 4 uL of media were dispensed into white, solid bottom 1536-well plates using a Multidrop Combi (Thermo Scientific). The Assay plates were incubated for 16 hours at 37 C with 5% CO2 in assay plates, followed by the addition of 23 nL of DMSO or drug dissolved in DMSO. . Each compound was assayed in 11 concentrations (1:3 dilution) from 57.5 uM to 0.977 nM, using the automated Wako 1536 Pin Tool workstation and incubated at 37 C with 5% CO2 48 hours. 4 uL of ATPlite, the ATP monitoring reagent, was then added to the each well of the assay plates using the Multidrop Combi reagent dispenser followed by incubation for 15 minutes at room temperature. The resulting luminescence was measured using the ViewLux plate reader.
# Potency is read from the fitted curve at half-maximal effect.
row,Compound,Potency
1,CCNC(=O)C[C@@H]1N=C(c2ccc(Cl)cc2)c2cc(OC)ccc2-n2c(C)nnc21,inactive
2,O=C(O)Cc1ccccc1,inactive
3,C[C@H]1CCC/C=C/C2C[C@H](O)C[C@H]2[C@H](O)/C=C/C(=O)O1 (some centres not stated),172 nM (active)
4,C=C(C)[C@H]1Cc2c(ccc3c2O[C@@H]2COc4cc(OC)c(OC)cc4[C@@H]2C3=O)O1,inactive
5,C[C@]12CC[C@H]3[C@@H](CCC4=CC(=O)CC[C@@H]43)[C@@H]1CC[C@@H]2OC(=O)CCc1ccccc1,inactive
6,CCOc1ccccc1-n1c(C(C)N2CCN(C(=O)COc3ccc(Cl)cc3)CC2)nc2ccccc2c1=O (configuration not stated),4850 nM (active)
7,CCN1CCN(C(=O)Cc2ccc(Nc3ncc(F)c(Nc4ccc(C(=O)Nc5ccccc5Cl)cc4)n3)cc2)CC1,inactive
